Results reported in PubChem BioAssay (NCI).
About 79,000 compounds went through this panel and 15% of them were active in at least one assay; those are over-represented in the sample as a whole. Values without a mark were called inactive. Calls of active or inactive are those of the source. Cut-off read from the data, not from the text of the source: active = growth inhibition above about 70%; inactive = the rest.

Experiment: NCI Yeast Anticancer Drug Screen. Data for the CLN2oe strain (AID 163);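 note: 0% = growth of vehicle-only control cultures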
Details: S. cerevisiae CLN2oe strain, active compounds read high
Method: Growth inhibition of yeast strains with defined genetic alterations is measured as a screen for potential anti-cancer activity. Selected strains with alterations in DNA damage repair or cell cycle control were exposed to compounds and growth inhibition was measured relative to vehicle treated controls. The strain used in this assay is CLN2oe

Row | SMILES | growth inhibition (at 1.2 µM) [%] | growth inhibition (at 3.7 µM) [%] | growth inhibition (at 11.0 µM) | growth inhibition (at 33.0 µM) | growth inhibition (at 100.0 µM)
1 | N=c1oc2ccccc2cc1-c1nc2ccccc2[nH]1 | 6 | -21 | 12% | 25% | 47%
2 | CN(C)N=Nc1ccc(NC=O)cc1 | 31 | 27 | 49% | 98% (active) | 99% (active)
3 | CN(C)CCNC(=O)c1cccc2nc3c4ccccc4c4ccccc4c3nc12 | 0 | -3 | 29% | 97% (active) | 92% (active)
4 | CCOC(=O)C1=C(C)NC(C)=C(C(=O)OCC)C1c1cccc([N+](=O)[O-])c1 | -31 | -34 | -23% | 31% | 87% (active)
5 | O=C(O)NCC1CCCCC1 (tested in a mixture with another compound) | 1 | -7 | -6% | -5% | 26%
6 | CCN(CC)c1ccc(N=Nc2cc(S(=O)(=O)O)ccc2O)c(O)c1 | 8 | 18 | 4% | 9% | 10%
7 | CCCCOc1ccc(Nc2c3ccccc3nc3ccccc23)cc1 | -26 | 0 | 72% (active) | 98% (active) | 76% (active)
8 | CCOC(=O)c1sc2[n+](c1C)C(=O)/C(=C/c1cc(OC)c(OC)c(OC)c1)S2 | 11 | 5 | 26% | 76% (active) | 83% (active)
